Here are results for 15 compounds from PubChem BioAssay.

For part of these data: Results with a measured potency or affinity are listed apart. The source made the active and inactive calls.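 The calls were made as follows, unless noted: active = fitted half-maximal concentration within 10 nM to 100 µM, steepness 0.5 to 2, significant signal drop, low assay interference; inactive = the rest.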

In assay [1] the target is Cell division control protein 42 homolog (Homo sapiens) (UniProt P60953). Nature of the assay: inhibition of fluorescent GTP binding to constitutively active Cdc42 – biochemical, multiplex bead flow cytometry, Bodipy-FL-GTP, dose response (AID 1333;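 active = fitted half-maximal concentration within the tested dose range, moderate curve steepness, a statistically real signal drop, and little compound fluorescence or tag-binding interference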). On the technique in general: Flow cytometry measures light scatter and fluorescence of single cells or particles in a stream.

The target is the same in assay [2]. In words: inhibition of fluorescent GTP binding to wildtype Cdc42 – biochemical, multiplex bead flow cytometry, Bodipy-FL-GTP, dose response (AID 1334;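 active = fitted half-maximal concentration within the tested range, moderate curve steepness, significant signal drop, and little compound fluorescence or bead-linkage interference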). As to conditions: bead-based flow cytometry, Bodipy-FL-GTP binding to GST-Cdc42; at 100 µM (top of the series) unless noted.
Assay [3] addresses GTPase HRas (Homo sapiens) (UniProt P01112). Nature of the assay: Ras wt fluorescent GTP loading blockade – biochemical, wildtype, multiplex bead flow cytometry, dose response (AID 1335). As to conditions: bead-based flow cytometry, Bodipy-GTP binding to GST-Ras; at 100 µM (top of the series) unless noted.
Assay [4] deals with Ras-related protein Rab-7a (dog), GTP binding. In words: blockers of fluorescent GTP binding to Rab7 – biochemical, wildtype, multiplex bead flow cytometry, dose response (AID 1336; call rule not given here).
Assay [5] addresses Ras-related C3 botulinum toxin substrate 1 (Homo sapiens) (UniProt P63000). Nature of the assay: inhibition of wildtype Rac1 nucleotide loading – biochemical, multiplex bead flow cytometry, dose response (AID 1340;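 active = dose curve with midpoint inside tested range, moderate steepness, plateau gap beyond fit error, low compound glow and bead-link interference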). As to conditions: GST-Rac1 beads, Bodipy-FL-GTP binding; at 100 µM (top of the series) unless noted.
The target in assay [6] is GTPase HRas (Homo sapiens) (UniProt P01112). In words: blockade of GTP loading onto mutant Ras – biochemical, activated mutant, multiplex bead flow cytometry, dose response (AID 1341;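 active = dose-response curve with midpoint inside the tested range, moderate steepness, significant amplitude and little compound fluorescence or bead-attachment interference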;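 also: GST-tagged constitutively activated Ras mutant immobilized on beads and multiplexed with other GTPases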).
GTPase HRas (Homo sapiens), sequence (P01112 whole entry, looked up): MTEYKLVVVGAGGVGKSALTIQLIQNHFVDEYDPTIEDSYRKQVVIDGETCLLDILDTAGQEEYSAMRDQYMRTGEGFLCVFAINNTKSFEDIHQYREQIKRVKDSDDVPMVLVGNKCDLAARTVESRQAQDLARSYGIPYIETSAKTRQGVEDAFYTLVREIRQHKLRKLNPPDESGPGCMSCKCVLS

Cell division control protein 42 homolog (Homo sapiens), sequence (P60953 whole entry, looked up): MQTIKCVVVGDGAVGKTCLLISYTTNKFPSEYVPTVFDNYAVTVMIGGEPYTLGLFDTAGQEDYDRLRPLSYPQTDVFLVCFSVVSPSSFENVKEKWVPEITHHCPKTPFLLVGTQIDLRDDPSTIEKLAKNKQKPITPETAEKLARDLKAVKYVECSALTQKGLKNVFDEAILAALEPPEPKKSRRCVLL

Take `Cc1nonc1OCCNc1ccc([N+](=O)[O-])cc1[N+](=O)[O-]`: the outcome in assay [1], in assay [4] and in assay [6] was inactive. This compound also showed a fluorescence, percent of control (lower = inhibition) in assay [2] of 50.3%. This compound also registered a GTP binding, percent of control in assay [3] of 63.5%. In assay [5], this compound came in with a GTP binding signal, raw median fluorescence (lower = inhibition) (MCF (arbitrary fluorescence units)) of 209.

Consider `C=CCN1C(=O)/C(=C/C=C2/N(CC)c3ccc(S(=O)(=O)N(C)C)cc3N2CC)SC1=S`, for which the call in assay [1], in assay [4] and in assay [6] was inactive. The compound further came in with a fluorescence, percent of control (lower = inhibition) in assay [2] of 56.2%. Further, the GTP binding, percent of control in assay [3] turned out to be 88.4%. This compound also had a GTP binding signal, raw median fluorescence (lower = inhibition) (MCF (arbitrary fluorescence units)) in assay [5] of 215.

Take `COc1ccccc1-n1cc([C@@H]2C[C@H]3CN(c4ccccc4)C(=O)[C@]34CCCN24)cn1`: the compound was called inactive in assay [1], in assay [4] and in assay [6]. The same compound had a fluorescence, percent of control (lower = inhibition) in assay [2] of 71.8%. In assay [3], the GTP binding, percent of control worked out at 119%. Further, the GTP binding signal, raw median fluorescence (lower = inhibition) (MCF (arbitrary fluorescence units)) in assay [5] was found to be 293.

In the case of `O=C(COC(=O)c1ccc2c(c1[N+](=O)[O-])C(=O)c1ccccc1C2=O)NC1CC1`, the outcome in assay [1], in assay [4] and in assay [6] was inactive. This compound also yielded a fluorescence, percent of control (lower = inhibition) in assay [2] of 29.3%. Further, the GTP binding, percent of control in assay [3] was determined as 72.9%. This compound registered a GTP binding signal, raw median fluorescence (lower = inhibition) (MCF (arbitrary fluorescence units)) in assay [5] of 178.

Regarding `C=CCn1c(-c2csc(-c3ccc(Cl)cc3)n2)n[nH]c1=S`, the result in assay [1], in assay [4] and in assay [6] was inactive. The same compound registered a fluorescence, percent of control (lower = inhibition) in assay [2] of 40.8%. In assay [3], this compound yielded a GTP binding, percent of control of 89.3%. For the same compound, the GTP binding signal, raw median fluorescence (lower = inhibition) (MCF (arbitrary fluorescence units)) in assay [5] was 262.

With `Cc1c(Cl)c([N+](=O)[O-])nn1Cc1ccc(C(=O)N/N=C\c2ccccn2)o1`, the result in assay [1], in assay [4] and in assay [6] was inactive. Also, the fluorescence, percent of control (lower = inhibition) in assay [2] is 38.5%. For the same compound, in assay [3], the GTP binding, percent of control came to 53%. For the same compound, the GTP binding signal, raw median fluorescence (lower = inhibition) (MCF (arbitrary fluorescence units)) in assay [5] came out at 95.4.

`c1ccc(CN2CCN(CCOCCOc3cccc4ccccc34)CC2)cc1`: the compound was classed as inactive in assay [1], in assay [4] and in assay [6]. In assay [2], this compound gave a fluorescence, percent of control (lower = inhibition) of 28.9%. The compound also had a GTP binding, percent of control in assay [3] of 79%. In addition, in assay [5], the GTP binding signal, raw median fluorescence (lower = inhibition) (MCF (arbitrary fluorescence units)) was 234.

As to `Cc1noc(C)c1COc1cccc(C(=O)NCc2ccccc2Cl)c1`, the outcome in assay [1], in assay [4] and in assay [6] was inactive. In addition, in assay [2], the fluorescence, percent of control (lower = inhibition) was 91.7%. This compound displayed a GTP binding, percent of control in assay [3] of 163%. Besides, in assay [5], the GTP binding signal, raw median fluorescence (lower = inhibition) (MCF (arbitrary fluorescence units)) is 186.

For the compound `O=C1c2oc3ccc(Br)cc3c(=O)c2C(c2cccc(F)c2)N1CCO` (stereo not given), the result in assay [1], in assay [4] and in assay [6] was inactive. The compound further registered a fluorescence, percent of control (lower = inhibition) in assay [2] of 36.4%. Further, the GTP binding, percent of control in assay [3] came out at 81.2%. This compound displayed a GTP binding signal, raw median fluorescence (lower = inhibition) (MCF (arbitrary fluorescence units)) in assay [5] of 276.

Consider `Cc1ccccc1CSc1ncccc1C(=O)O`, for which the outcome in assay [1], in assay [4] and in assay [6] was inactive. This compound also gave a fluorescence, percent of control (lower = inhibition) in assay [2] of 74.5%. In assay [3], this compound gave a GTP binding, percent of control of 87.9%. For the same compound, in assay [5], the GTP binding signal, raw median fluorescence (lower = inhibition) (MCF (arbitrary fluorescence units)) is 48.3.

Turning to `CCOC(=O)c1c2c3c(c(Cl)ccc3[nH]c1=O)C(=O)c1ccccc1-2`, the outcome in assay [1], in assay [4] and in assay [6] was inactive. In assay [2], this compound showed a fluorescence, percent of control (lower = inhibition) of 19.1%. The GTP binding, percent of control in assay [3] stood at 46.2%. In assay [5], the GTP binding signal, raw median fluorescence (lower = inhibition) (MCF (arbitrary fluorescence units)) was 103.

`Cc1sc2nc3c(SC(C)C(=O)O)cc(C(=O)c4ccccc4O)cn3c(=O)c2c1C` (stereo not given): the compound was called inactive in assay [1], in assay [4] and in assay [6]. Moreover, in assay [2], the fluorescence, percent of control (lower = inhibition) came out at 29.3%. This compound also had a GTP binding, percent of control in assay [3] of 72.1%. The GTP binding signal, raw median fluorescence (lower = inhibition) (MCF (arbitrary fluorescence units)) in assay [5] was found to be 186.

In the case of `COc1cc2[nH]c(=S)nc(NCCc3ccc(S(N)(=O)=O)cc3)c2cc1OC`, the outcome in assay [1], in assay [4] and in assay [6] was inactive. The compound also displayed a fluorescence, percent of control (lower = inhibition) in assay [2] of 36.7%. This compound gave a GTP binding, percent of control in assay [3] of 81.9%. The compound further had a GTP binding signal, raw median fluorescence (lower = inhibition) (MCF (arbitrary fluorescence units)) in assay [5] of 268.

Turning to `CCOc1ccc2c(c1)c(N=NC(=N)N)c(O)n2C`, the call in assay [1], in assay [4] and in assay [6] was inactive. Further, the fluorescence, percent of control (lower = inhibition) in assay [2] amounted to 32.4%. This compound came in with a GTP binding, percent of control in assay [3] of 70.3%. In assay [5], this compound yielded a GTP binding signal, raw median fluorescence (lower = inhibition) (MCF (arbitrary fluorescence units)) of 165.

Take `COc1cc2[nH]c(=S)nc(NC3CCCC3)c2cc1OC`: the compound was classed as inactive in assay [1], in assay [4] and in assay [6]. In addition, the fluorescence, percent of control (lower = inhibition) in assay [2] worked out at 25.9%. Also, the GTP binding, percent of control in assay [3] came out at 56.7%. The compound also returned a GTP binding signal, raw median fluorescence (lower = inhibition) (MCF (arbitrary fluorescence units)) in assay [5] of 124.
